# Assay results as given in the OligoGym collection.
# What was measured:
# Assay in all cases: pooled miR-30 sensor sort-seq; sequence = guide strand
# Details in all cases: shRNA
# TCERG1 = biological target: TCERG1
# TCL1B = biological target: TCL1B
# TCTN3 = biological target: TCTN3
# TCEANC2 = biological target: TCEANC2
# TEAD3 = biological target: TEAD3
# TGFB1I1 = biological target: TGFB1I1
# TMCO6 = biological target: TMCO6
# TMCC3 = biological target: TMCC3
# TM4SF4 = biological target: TM4SF4
# TM7SF2 = biological target: TM7SF2
# TMEFF2 = biological target: TMEFF2
# TMEM218 = biological target: TMEM218
# TMEM8B = biological target: TMEM8B
# TNFAIP6 = biological target: TNFAIP6
# TNPO2 = biological target: TNPO2
# TPPP2 = biological target: TPPP2
# TP73 = biological target: TP73
# TPPP3 = biological target: TPPP3
# TP53I13 = biological target: TP53I13
# TRAPPC2 = biological target: TRAPPC2
# TRIM38 = biological target: TRIM38
# TRMT1 = biological target: TRMT1
# TSC1 = biological target: TSC1
# TTLL3 = biological target: TTLL3
# TXLNG = biological target: TXLNG
# Note: reference of the scale not given here.
sequence,measurement,setting,value
TACATACTGATCAAACACCTGT,sensor-assay potency score (higher = more potent),TCERG1,0.349
TGAATCTTGAATCTTTAGCATG,sensor-assay potency score (higher = more potent),TCERG1,-1.15
TATCAGACCATGACACATCTGA,sensor-assay potency score (higher = more potent),TCERG1,0.29
TTGTCTTTTACTTTGCTCCATC,sensor-assay potency score (higher = more potent),TCERG1,-0.934
TTTCCCAGAAACTGGAATCCGC,sensor-assay potency score (higher = more potent),TCL1B,-0.902
ATGCTGGGTTCATATCTGCTGC,sensor-assay potency score (higher = more potent),TCL1B,-1.39
TACATGAAGATCCTCACTGAGG,sensor-assay potency score (higher = more potent),TCL1B,-0.791
TTGGTCTCTATCTCATAGGTGA,sensor-assay potency score (higher = more potent),TCTN3,-0.211
TATATCATCAGTCAGAGCCAAG,sensor-assay potency score (higher = more potent),TCTN3,-1.46
TTAATTAACCAGTACTGTGAGG,sensor-assay potency score (higher = more potent),TCL1B,-0.714
TGGATCGACAGCATTGTCGGAG,sensor-assay potency score (higher = more potent),TCERG1,-0.29
TCTGGATCCACAGACGGCCAGG,sensor-assay potency score (higher = more potent),TCL1B,-1.15
TTGATCAGGAAGCTCCAGCATA,sensor-assay potency score (higher = more potent),TCEANC2,-0.895
TTGATGAACTATCTACTGCTTT,sensor-assay potency score (higher = more potent),TCERG1,-0.0553
TTTATTATCGTCTCTCTTCCGT,sensor-assay potency score (higher = more potent),TCERG1,0.45
TATAGGAATCGAACTCCTGATA,sensor-assay potency score (higher = more potent),TCTN3,-0.82
TATAGTAGTAACTTCATCTGAC,sensor-assay potency score (higher = more potent),TCEANC2,0.875
TTTATAGCTGAAATGCTGCAGT,sensor-assay potency score (higher = more potent),TCTN3,0.223
TGTAACTTGCTGAGAATCCTGT,sensor-assay potency score (higher = more potent),TCTN3,0.381
TTGATCATGTACTCGCACATGG,sensor-assay potency score (higher = more potent),TEAD3,0.181
TTTAATATAGCGTGCAATCAAC,sensor-assay potency score (higher = more potent),TEAD3,-1.47
ATTTGTGGAGCTCACCACCGGT,sensor-assay potency score (higher = more potent),TGFB1I1,-0.966
TTCCTGAAGCAACCGATCTAGC,sensor-assay potency score (higher = more potent),TGFB1I1,-0.825
TTTTCTGCAACATTGCACAGAA,sensor-assay potency score (higher = more potent),TMCO6,0.104
TTGTTCACGATGGTAGCGCTGC,sensor-assay potency score (higher = more potent),TMCC3,-0.609
TTTTCTAAGCTTTATCAGCTAG,sensor-assay potency score (higher = more potent),TM4SF4,-0.744
TTGTAGCATGTGCTGAGGGAGA,sensor-assay potency score (higher = more potent),TMCO6,-1.18
TGCAACATTGCACAGAACTGTG,sensor-assay potency score (higher = more potent),TMCO6,-0.739
TAGAGATGGTCTCAAGCCCAGC,sensor-assay potency score (higher = more potent),TM7SF2,-1.47
TAAACGAGTATCCAGCTCCCAA,sensor-assay potency score (higher = more potent),TM4SF4,-1.07
TTGCACTTAATTTGAATCCAGG,sensor-assay potency score (higher = more potent),TMCC3,-0.313
TTAAAGTGTAACAAAACCCCTC,sensor-assay potency score (higher = more potent),TMCC3,-0.0862
TTATTGAAAACGAACACAGGTG,sensor-assay potency score (higher = more potent),TMCC3,-0.162
TACCTTTAGAATTTTTTGCTTC,sensor-assay potency score (higher = more potent),TMCC3,-0.127
TACTTCTGCAGGCACTGCCGCT,sensor-assay potency score (higher = more potent),TM7SF2,-1.41
AACATTTGTAGCATGTGCTGAG,sensor-assay potency score (higher = more potent),TMCO6,0.662
ATTGAGATAATCCCCGTCGTGG,sensor-assay potency score (higher = more potent),TM4SF4,-0.0711
TTTCGGAAAGTGTTTTTCTGGG,sensor-assay potency score (higher = more potent),TM7SF2,-0.966
TTGCTTGATACGTCCCGCCTGC,sensor-assay potency score (higher = more potent),TMCC3,-0.167
TTCTCTCTTAAACTGCACCTTC,sensor-assay potency score (higher = more potent),TMCC3,0.0499
TTGTCATCTATCACTTTTCCTC,sensor-assay potency score (higher = more potent),TM4SF4,-0.799
TATTTGAAGTCGAAGAAACAGA,sensor-assay potency score (higher = more potent),TM7SF2,-0.986
TAATGTTAAAGTCACAGTCTGA,sensor-assay potency score (higher = more potent),TMCC3,-0.348
TCGTGGAGGTGAACATCGCAAA,sensor-assay potency score (higher = more potent),TM4SF4,-1.55
TTTGACCTTGTGGAAGTCCAGG,sensor-assay potency score (higher = more potent),TMCC3,-0.907
ATACACACGATCCTGGAGCTGG,sensor-assay potency score (higher = more potent),TMCO6,-0.0753
AACATTGCACAGAACTGTGAGC,sensor-assay potency score (higher = more potent),TMCO6,-0.57
TTTGAAGTCGAAGAAACAGATA,sensor-assay potency score (higher = more potent),TM7SF2,-1.28
TTGAAAACGAACACAGGTGGAG,sensor-assay potency score (higher = more potent),TMCC3,0.022
TTTCTCAGCAGCCTCTTGCTGA,sensor-assay potency score (higher = more potent),TMCO6,-0.697
TTGATGAGGCAGATGACAGAGG,sensor-assay potency score (higher = more potent),TM7SF2,-0.497
TTGGGTATCCTTGATCTCCCTC,sensor-assay potency score (higher = more potent),TMCC3,0.381
TTTGAAAATAACAAAATTCTAA,sensor-assay potency score (higher = more potent),TM4SF4,-0.879
TCATGTGTGATATCCATGGTGG,sensor-assay potency score (higher = more potent),TM7SF2,-0.309
AGATGTAGTAACCAGTAGCATT,sensor-assay potency score (higher = more potent),TM7SF2,-2.06
TTCATGTAGAGAAAGAGGCTGA,sensor-assay potency score (higher = more potent),TM7SF2,0.647
TTGAGTCCCAAGTGTGTCGAGG,sensor-assay potency score (higher = more potent),TM7SF2,-0.705
AACATCGCAAATCGCTTCCCAC,sensor-assay potency score (higher = more potent),TM4SF4,-1.03
TATTTTATTCTTGCTAGTCTTT,sensor-assay potency score (higher = more potent),TMCC3,-0.521
TTGACCACCTGGATGGCGCAGA,sensor-assay potency score (higher = more potent),TM4SF4,-0.376
TTGTTGATTGAAATGGCTGAGA,sensor-assay potency score (higher = more potent),TM4SF4,-0.818
AAGATCATCAAGACACCGCTTC,sensor-assay potency score (higher = more potent),TM4SF4,0.685
TTGTCCTTCAATTCCTGCCCCT,sensor-assay potency score (higher = more potent),TM7SF2,-0.137
TTGTGTTATCTTGACATCGACC,sensor-assay potency score (higher = more potent),TMEFF2,-0.895
AAAAGCAACAGAACTGATGTGA,sensor-assay potency score (higher = more potent),TMEM218,0.455
TGAAGGTGTAGACTGCAGCTTC,sensor-assay potency score (higher = more potent),TMEM8B,-0.202
AAGCACTGCTGTCTCTGTCTGT,sensor-assay potency score (higher = more potent),TMEM8B,-0.532
TTCAAATTCACACACCGCCTTA,sensor-assay potency score (higher = more potent),TNFAIP6,-0.588
TTGTATTTTTTCCTTGACTGGA,sensor-assay potency score (higher = more potent),TNFAIP6,-0.793
TTGACACCGATCATCATGCAGA,sensor-assay potency score (higher = more potent),TNPO2,-0.349
AATGTTGTTGAGACACTCCTGT,sensor-assay potency score (higher = more potent),TNPO2,0.856
TTGTTGCTTTAGTAGCGCCAGT,sensor-assay potency score (higher = more potent),TPPP2,-1.46
TTGCTGGTGTCTGTCAAACGGT,sensor-assay potency score (higher = more potent),TPPP2,-1.11
TTGATGATTCTCCAAACGCAGC,sensor-assay potency score (higher = more potent),TPPP2,-1.67
TTGAACTGTTGAAACGTGATGG,sensor-assay potency score (higher = more potent),TPPP2,0.216
TGGAGCAGACTGTCCTTCGTTG,sensor-assay potency score (higher = more potent),TP73,-1.24
TTTGCTGAACACGATGTCCACG,sensor-assay potency score (higher = more potent),TPPP2,-0.579
TTGAACTCCTCATAGTTGATGA,sensor-assay potency score (higher = more potent),TPPP3,-0.547
TTGTGGGAGCCCGTGTATCTGC,sensor-assay potency score (higher = more potent),TPPP3,-1.44
TAGTACGTGTCCTCGTCTCCAT,sensor-assay potency score (higher = more potent),TP73,-0.503
TTTTGCTTTAGTGACGCCCACA,sensor-assay potency score (higher = more potent),TPPP3,-1.34
TTGGGAGGTGAAATACTCGATG,sensor-assay potency score (higher = more potent),TP73,-0.725
TTGTTGTTCATTTCAGTGCCAC,sensor-assay potency score (higher = more potent),TPPP2,0.0122
TCTGGTTCCAGAGAGCTCCAGA,sensor-assay potency score (higher = more potent),TP73,0.275
TGACTTGAACAGACACAGCCCC,sensor-assay potency score (higher = more potent),TP53I13,-0.111
TTGCCATTCATCTCTTGCCCAC,sensor-assay potency score (higher = more potent),TPPP3,-1.13
TCGTGTGTAGGTCACTCTTGGT,sensor-assay potency score (higher = more potent),TP53I13,-1.06
TTTCACGACGTCGGTCACGTGC,sensor-assay potency score (higher = more potent),TP73,-1.03
TTACACATGAAGTTGTACAGGA,sensor-assay potency score (higher = more potent),TP73,1.03
TTGTAGGCGCTCACGTAGCCAC,sensor-assay potency score (higher = more potent),TPPP3,-1.01
TTGACTTTGGAGAAGACGATGT,sensor-assay potency score (higher = more potent),TPPP3,-0.378
TTCTTGGCCTTGACTTTGCTGA,sensor-assay potency score (higher = more potent),TPPP2,-0.996
TTTCACAGTAGATCCATGCCTT,sensor-assay potency score (higher = more potent),TP53I13,0.393
TTGGTGACACCTGCGGAGGCAG,sensor-assay potency score (higher = more potent),TP53I13,-1.23
TGTAACCACTCACATAGCCTGT,sensor-assay potency score (higher = more potent),TPPP2,-0.785
TTGTCAGTCATCTCTTCCCGTC,sensor-assay potency score (higher = more potent),TPPP2,-0.714
TCACTCTTGGTGACACCTGCGG,sensor-assay potency score (higher = more potent),TP53I13,-0.664
TACACAGCTGCTGTTACACATG,sensor-assay potency score (higher = more potent),TP73,-0.991
TTGGTCGCCAGCTCTTCCAGGG,sensor-assay potency score (higher = more potent),TPPP3,-0.176
TTGTAACCACTCACATAGCCTG,sensor-assay potency score (higher = more potent),TPPP2,-0.748
TTCAGCACAGCAGCCACTGTGT,sensor-assay potency score (higher = more potent),TP53I13,-0.771
TCGAAGTAGGTGCTGTCTGGTT,sensor-assay potency score (higher = more potent),TP73,-0.818
TTGTAAACAGGCATGGCCCGGA,sensor-assay potency score (higher = more potent),TP73,0.143
TAGAGGAAGGTGACATCCTCAG,sensor-assay potency score (higher = more potent),TP53I13,-0.655
TTGGGTGTAGCTGCCGAACTGT,sensor-assay potency score (higher = more potent),TP73,-0.212
TTGCAGTCCTTGCACAGCTTGG,sensor-assay potency score (higher = more potent),TPPP3,-0.971
TTATTGTTTTCCAAGCTCCCTG,sensor-assay potency score (higher = more potent),TPPP2,-0.417
TCTTTGAACTGTTGAAACGTGA,sensor-assay potency score (higher = more potent),TPPP2,-0.298
TTTCCGTCAGCCACCTTGCAGT,sensor-assay potency score (higher = more potent),TPPP3,-0.592
TAGAGTTTCTTCAAGAGCGGGG,sensor-assay potency score (higher = more potent),TP73,0.308
TGTAGCTGCCGAACTGTGCGGG,sensor-assay potency score (higher = more potent),TP73,-0.215
TTGATCGAATAGGAGAATTGGG,sensor-assay potency score (higher = more potent),TRAPPC2,-0.578
TATATAAATCATAAACATCAGT,sensor-assay potency score (higher = more potent),TRAPPC2,-0.905
TAAACCTGGAAATAGGGCCGGA,sensor-assay potency score (higher = more potent),TRIM38,-0.714
TCTGTCTTCAAGTTGCTTCAGT,sensor-assay potency score (higher = more potent),TRIM38,0.253
TTGCGTGTCCTTCTCTCCTGGA,sensor-assay potency score (higher = more potent),TRMT1,-0.847
TCATTGAGCTGGACATTCCGGC,sensor-assay potency score (higher = more potent),TRMT1,0.0258
TAGATATTTCTTCTGTTCCAAA,sensor-assay potency score (higher = more potent),TSC1,-1.26
TACTTCTGCACCACCCACTTGC,sensor-assay potency score (higher = more potent),TTLL3,-0.25
TTGCACTCTGAATCTTGCTGAC,sensor-assay potency score (higher = more potent),TXLNG,0.000943
